# Where “and” joins values, the source holds several entries; their conditions need not be identical. Identical values can stand only once. Records with an inconclusive call do not appear. Calls of active or inactive are those of the source. The calls were made as follows, unless noted: active = hit-call score of the fitted dose curve at least 0.9, where 1 is the maximum; inconclusive = response in the unintended direction; inactive = score below 0.9.
# Key:
# [1] = target: Cytochrome P450 2C19 (Homo sapiens) (UniProt P33261); experiment: NVS_ADME_hCYP2C19: NovaScreen (NVS) CYP450-related Enzyme Activity (ADME) Assay for human CYP2C19 (AID 2283113);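 as to AC50: potency for inhibition seen as loss of fluorescent signal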
# In short: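 Cell-free recombinant human CYP2C19 from insect cells, fluorescent substrate; activity read by fluorescence intensity 1 h after dosing. Primary screen in duplicate at 10 uM; actives retested in concentration series. Signal loss versus acetonitrile negative control.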
# [2] = target: human Beta-secretase (BACE), BACE1 (gene 23621) (UniProt P56817); experiment: NVS_ENZ_hBACE: NovaScreen (NVS) Enzymatic Assay for human Beta-secretase (BACE) (AID 2283140);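 also: hits are inhibitors that reduce fluorescent substrate signal versus DMSO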
# Sequence of human Beta-secretase (BACE), BACE1 (gene 23621) (P56817 whole entry, looked up): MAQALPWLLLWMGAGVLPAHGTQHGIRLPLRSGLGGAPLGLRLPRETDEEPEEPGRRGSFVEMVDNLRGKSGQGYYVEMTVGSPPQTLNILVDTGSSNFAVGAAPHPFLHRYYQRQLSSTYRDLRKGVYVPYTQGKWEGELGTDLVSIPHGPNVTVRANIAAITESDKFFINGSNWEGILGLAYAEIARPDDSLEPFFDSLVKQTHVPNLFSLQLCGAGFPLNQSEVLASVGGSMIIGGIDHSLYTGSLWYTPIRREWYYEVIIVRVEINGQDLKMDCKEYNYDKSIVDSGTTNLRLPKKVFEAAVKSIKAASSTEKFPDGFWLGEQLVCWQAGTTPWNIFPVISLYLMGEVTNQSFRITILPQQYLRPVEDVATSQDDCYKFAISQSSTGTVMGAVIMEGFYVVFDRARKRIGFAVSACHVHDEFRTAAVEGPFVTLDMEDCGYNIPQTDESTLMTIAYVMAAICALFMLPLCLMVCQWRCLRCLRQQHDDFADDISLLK
# In short: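 Enzyme from SF9 cells was incubated 1 hour with compound and fluorogenic substrate, activity read by fluorescence. Single-concentration duplicates at 25 uM preceded concentration-response follow-up; fitting relative to DMSO baseline.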
# [3] = target: human Casein Kinase 1-delta (CK1D), CSNK1D (gene 1453) (UniProt P48730); experiment: NVS_ENZ_hCK1D: NovaScreen (NVS) Enzymatic Assay for human Casein Kinase 1-delta (CK1D) (AID 2283148)
# Sequence of human Casein Kinase 1-delta (CK1D), CSNK1D (gene 1453) (P48730 whole entry, looked up): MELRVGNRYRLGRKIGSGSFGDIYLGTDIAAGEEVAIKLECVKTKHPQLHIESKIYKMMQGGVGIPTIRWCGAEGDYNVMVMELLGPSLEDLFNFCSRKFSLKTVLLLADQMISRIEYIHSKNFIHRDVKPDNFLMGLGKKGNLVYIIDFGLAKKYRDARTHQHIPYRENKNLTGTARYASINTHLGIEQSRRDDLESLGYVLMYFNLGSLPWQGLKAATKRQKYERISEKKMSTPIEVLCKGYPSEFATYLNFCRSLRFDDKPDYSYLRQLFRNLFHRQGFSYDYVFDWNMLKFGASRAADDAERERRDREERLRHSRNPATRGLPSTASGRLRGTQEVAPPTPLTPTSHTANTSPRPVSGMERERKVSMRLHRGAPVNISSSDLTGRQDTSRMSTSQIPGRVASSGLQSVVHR
# In short: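 Recombinant human CK1-delta, cell-free; fluorescent substrate with electrophoretic mobility-shift separation of product, read 1 h after dosing. Single 25 uM duplicate screen, then concentration-response up to 50 uM; loss of signal vs DMSO.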
# [4] = target: human Dual Specificity Protein Phosphatase 3 (DUSP3), DUSP3 (gene 1845) (UniProt P51452); experiment: NVS_ENZ_hDUSP3: NovaScreen (NVS) Enzymatic Assay for human Dual Specificity Protein Phosphatase 3 (DUSP3) (AID 2283152);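 also: phosphatase activity of recombinant human DUSP3 on a fluorogenic substrate without cells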
# Sequence of human Dual Specificity Protein Phosphatase 3 (DUSP3), DUSP3 (gene 1845) (P51452 whole entry, looked up): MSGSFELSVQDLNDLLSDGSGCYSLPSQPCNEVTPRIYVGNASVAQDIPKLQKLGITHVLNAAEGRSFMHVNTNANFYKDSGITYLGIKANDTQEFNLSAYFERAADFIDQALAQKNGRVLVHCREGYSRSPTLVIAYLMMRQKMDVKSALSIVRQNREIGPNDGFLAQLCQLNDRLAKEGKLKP
# In short: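 Cell-free fluorescence-intensity enzyme activity assay with recombinant protein and substrate; loss of signal fitted relative to DMSO baseline. Primary screen in duplicate at 25 uM, actives then run in concentration series; measured 0 h after dosing.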
# [5] = target: rat CYP2A2, Cyp2a2 (gene 24895) (UniProt P15149); experiment: NVS_ADME_rCYP2A2: NovaScreen (NVS) CYP450-related Enzyme Activity (ADME) Assay for rat CYP2A2 (AID 2283116)
# Sequence of rat CYP2A2, Cyp2a2 (gene 24895) (P15149 whole entry, looked up): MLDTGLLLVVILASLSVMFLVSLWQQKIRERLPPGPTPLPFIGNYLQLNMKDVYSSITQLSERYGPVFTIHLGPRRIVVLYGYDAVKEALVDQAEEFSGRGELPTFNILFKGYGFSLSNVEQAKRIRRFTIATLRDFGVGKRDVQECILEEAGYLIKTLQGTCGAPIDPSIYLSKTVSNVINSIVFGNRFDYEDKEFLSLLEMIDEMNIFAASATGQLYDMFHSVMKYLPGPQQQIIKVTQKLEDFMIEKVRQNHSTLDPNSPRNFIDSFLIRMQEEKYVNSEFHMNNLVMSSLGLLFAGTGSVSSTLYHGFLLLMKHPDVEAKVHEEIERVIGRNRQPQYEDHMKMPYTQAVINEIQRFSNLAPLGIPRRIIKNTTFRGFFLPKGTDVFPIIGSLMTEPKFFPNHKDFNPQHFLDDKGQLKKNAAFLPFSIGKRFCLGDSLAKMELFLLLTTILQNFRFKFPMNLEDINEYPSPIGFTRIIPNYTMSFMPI
# In short: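 Compounds first tested in duplicate at 10 uM, then in singleton concentration series up to 20 uM when over threshold. Activity of the recombinant enzyme read by fluorescence at 0.2 h, normalised to acetonitrile vehicle.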
# CDK2 (gene 1017) = CDK2 (gene 1017) (UniProt P24941); experiment: NVS_ENZ_hCDK2: NovaScreen (NVS) Enzymatic Assay for human Cyclin-Cependent Kinase 2 (CDK2) (AID 2283144)
# In short: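 Compounds screened in duplicate at 25 uM, then in singleton concentration-response to a maximum of 50 uM, against recombinant CDK2; kinase activity read 1 hr after dosing by fluorescence with mobility-shift separation of substrate and product.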
# [6] = target: human Colony Stimulating Factor 1 Receptor (CSF1R), CSF1R (gene 1436) (UniProt P07333); experiment: NVS_ENZ_hCSF1R: NovaScreen (NVS) Enzymatic Assay for human Colony Stimulating Factor 1 Receptor (CSF1R) (AID 2283150)
# In short: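 Compounds screened in duplicate at 25 uM, then concentration-response (top 50 uM) for those passing threshold such as 30% inhibition; recombinant CSF1R activity measured 1 h post-dosing via fluorescent substrate/product mobility-shift separation, loss of signal versus DMSO.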
# [7] = target: human Elastase, ELANE (gene 1991) (UniProt P08246); experiment: NVS_ENZ_hElastase: NovaScreen (NVS) Enzymatic Assay for human Elastase (AID 2283153)
# Sequence of human Elastase, ELANE (gene 1991) (P08246 whole entry, looked up): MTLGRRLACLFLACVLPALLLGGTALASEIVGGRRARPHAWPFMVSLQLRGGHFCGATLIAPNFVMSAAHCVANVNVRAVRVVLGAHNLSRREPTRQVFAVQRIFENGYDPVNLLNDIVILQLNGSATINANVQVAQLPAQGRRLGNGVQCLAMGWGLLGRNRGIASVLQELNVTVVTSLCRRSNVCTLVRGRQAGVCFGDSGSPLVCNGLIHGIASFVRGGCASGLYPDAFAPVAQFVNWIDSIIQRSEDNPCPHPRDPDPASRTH
# In short: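 Concentration-response to 50 uM max, run singly for chemicals passing a threshold (e.g., 30% inhibition) in a duplicate 25 uM single-point screen. Neutrophil-derived human elastase, absorbance read-out of enzyme activity at 1.5 h; DMSO baseline.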
# [8] = target: human AKT serine/threonine Kinase 1 (AKT1), AKT1 (gene 207) (UniProt P31749); experiment: NVS_ENZ_hAKT1: NovaScreen (NVS) Enzymatic Assay for human AKT serine/threonine Kinase 1 (AKT1) (AID 2283138)
# Sequence of human AKT serine/threonine Kinase 1 (AKT1), AKT1 (gene 207) (P31749 whole entry, looked up): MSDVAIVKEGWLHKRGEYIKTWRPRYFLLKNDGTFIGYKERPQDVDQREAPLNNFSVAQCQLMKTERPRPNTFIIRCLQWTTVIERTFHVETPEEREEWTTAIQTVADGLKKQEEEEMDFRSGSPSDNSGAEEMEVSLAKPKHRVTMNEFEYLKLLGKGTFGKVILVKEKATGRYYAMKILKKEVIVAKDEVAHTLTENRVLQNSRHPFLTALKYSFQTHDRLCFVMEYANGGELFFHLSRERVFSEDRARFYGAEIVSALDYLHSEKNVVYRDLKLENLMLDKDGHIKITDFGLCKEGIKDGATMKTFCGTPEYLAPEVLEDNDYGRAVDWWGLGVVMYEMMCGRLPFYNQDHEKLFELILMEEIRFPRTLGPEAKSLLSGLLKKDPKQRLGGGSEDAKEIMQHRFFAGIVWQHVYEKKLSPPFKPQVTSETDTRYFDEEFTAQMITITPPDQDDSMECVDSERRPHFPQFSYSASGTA
# In short: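 Screening first at 25 uM (duplicate), with threshold-passing chemicals re-tested in concentration series to a 50 uM maximum. Kinase activity read by fluorescence with mobility-shift separation of substrate and product, 1 h after dosing, DMSO baseline.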
# [9] = target: human Caspase 8 (CASP8), CASP8 (gene 841) (UniProt Q14790); experiment: NVS_ENZ_hCASP8: NovaScreen (NVS) Enzymatic Assay for human Caspase 8 (CASP8) (AID 2283146)
# Sequence of human Caspase 8 (CASP8), CASP8 (gene 841) (Q14790 whole entry, looked up): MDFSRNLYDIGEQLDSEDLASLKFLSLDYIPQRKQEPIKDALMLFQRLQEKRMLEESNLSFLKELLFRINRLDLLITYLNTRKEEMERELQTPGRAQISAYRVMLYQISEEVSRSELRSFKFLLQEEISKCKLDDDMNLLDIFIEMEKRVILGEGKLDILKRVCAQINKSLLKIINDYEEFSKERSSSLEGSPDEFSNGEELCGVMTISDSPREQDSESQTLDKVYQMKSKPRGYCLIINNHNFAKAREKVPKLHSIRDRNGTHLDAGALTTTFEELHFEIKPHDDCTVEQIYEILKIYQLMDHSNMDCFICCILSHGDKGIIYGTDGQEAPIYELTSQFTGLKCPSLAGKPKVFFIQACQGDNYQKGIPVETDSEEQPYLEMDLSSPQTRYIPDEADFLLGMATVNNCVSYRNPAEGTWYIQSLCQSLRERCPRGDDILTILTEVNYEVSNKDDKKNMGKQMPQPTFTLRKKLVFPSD
# In short: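 The primary screen tested compounds in duplicate at a single 25 uM concentration, with actives followed up in concentration series. Activity of recombinant (E. coli) protease was measured by fluorescence 1 h post-dose, as signal loss against DMSO.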
# [10] = target: rat CYP2A1, Cyp2a1 (gene 24894) (UniProt P11711); experiment: NVS_ADME_rCYP2A1: NovaScreen (NVS) CYP450-related Enzyme Activity (ADME) Assay for rat CYP2A1 (AID 2283114; active = hit-call score of the fitted dose curve at least 0.9, where 1 is the maximum; inactive = score below 0.9)
# In short: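 Cell-free fluorescence enzyme-activity read on recombinant rat CYP2A1, taken 0.75 h post-dosing. Compounds were screened in duplicate at 10 uM, then hits tested in concentration series (max 20 uM); inhibition scored relative to acetonitrile baseline.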
# [11] = target: rat CYP2C11, Cyp2c11 (gene 29277) (UniProt P08683); experiment: NVS_ADME_rCYP2C11: NovaScreen (NVS) CYP450-related Enzyme Activity (ADME) Assay for rat CYP2C11 (AID 2283118)
# Sequence of rat CYP2C11, Cyp2c11 (gene 29277) (P08683 whole entry, looked up): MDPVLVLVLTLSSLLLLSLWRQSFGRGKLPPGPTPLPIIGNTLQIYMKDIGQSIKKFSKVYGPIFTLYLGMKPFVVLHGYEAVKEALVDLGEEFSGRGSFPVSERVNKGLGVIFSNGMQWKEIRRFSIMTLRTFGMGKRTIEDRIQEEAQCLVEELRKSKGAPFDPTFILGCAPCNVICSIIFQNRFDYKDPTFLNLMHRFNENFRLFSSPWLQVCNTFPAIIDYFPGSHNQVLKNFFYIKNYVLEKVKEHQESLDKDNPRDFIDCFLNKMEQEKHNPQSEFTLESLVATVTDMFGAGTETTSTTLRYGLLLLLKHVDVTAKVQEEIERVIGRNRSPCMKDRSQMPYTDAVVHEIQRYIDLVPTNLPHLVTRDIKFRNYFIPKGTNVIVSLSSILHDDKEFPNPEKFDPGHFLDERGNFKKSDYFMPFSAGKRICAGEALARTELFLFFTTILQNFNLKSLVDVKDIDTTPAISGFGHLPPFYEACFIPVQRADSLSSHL
# In short: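 Screened first at 10 uM in duplicate, hits followed by concentration-response. Recombinant rat enzyme activity monitored by fluorescence 0.33 h post-dosing, normalised to acetonitrile negative control.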
# [12] = target: rat CYP2C13, Cyp2c13 (gene 171521) (UniProt P20814); experiment: NVS_ADME_rCYP2C13: NovaScreen (NVS) CYP450-related Enzyme Activity (ADME) Assay for rat CYP2C13 (AID 2283121)
# Sequence of rat CYP2C13, Cyp2c13 (gene 171521) (P20814 whole entry, looked up): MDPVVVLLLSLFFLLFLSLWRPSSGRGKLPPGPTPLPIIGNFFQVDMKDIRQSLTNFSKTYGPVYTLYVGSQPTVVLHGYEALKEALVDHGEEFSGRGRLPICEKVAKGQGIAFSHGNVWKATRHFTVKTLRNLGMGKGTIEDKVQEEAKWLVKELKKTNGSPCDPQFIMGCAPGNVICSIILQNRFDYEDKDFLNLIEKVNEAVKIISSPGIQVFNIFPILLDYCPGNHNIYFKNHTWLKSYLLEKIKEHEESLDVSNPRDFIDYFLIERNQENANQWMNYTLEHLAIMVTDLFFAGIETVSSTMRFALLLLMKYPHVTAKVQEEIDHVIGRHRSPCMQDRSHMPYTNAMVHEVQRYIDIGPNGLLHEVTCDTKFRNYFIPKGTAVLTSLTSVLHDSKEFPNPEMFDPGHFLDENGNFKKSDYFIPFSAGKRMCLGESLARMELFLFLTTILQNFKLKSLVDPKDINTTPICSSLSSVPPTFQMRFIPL
# In short: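 Inhibition is read as decreased fluorescent product formation, referenced to acetonitrile vehicle. Cell-free recombinant rat Cyp2c13 reaction ran 0.75 hour; compounds first at 10 uM in duplicate, then concentration series for actives.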
# [13] = target: human Acid Phosphatase 1 (ACP1), ACP1 (gene 52) (UniProt P24666); experiment: NVS_ENZ_hACP1: NovaScreen (NVS) Enzymatic Assay for human Acid Phosphatase 1 (ACP1) (AID 2283136)
# Sequence of human Acid Phosphatase 1 (ACP1), ACP1 (gene 52) (P24666 whole entry, looked up): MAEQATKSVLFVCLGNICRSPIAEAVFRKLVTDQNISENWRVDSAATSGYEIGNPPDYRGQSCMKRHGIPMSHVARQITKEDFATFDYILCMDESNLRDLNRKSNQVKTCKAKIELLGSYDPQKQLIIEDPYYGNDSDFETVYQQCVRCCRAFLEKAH
# In short: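 Cell-free fluorescence read-out of phosphatase activity, substrate and product separated by mobility shift, taken 1.5 h after compound addition; protein produced in Sf9. Single 25 uM duplicate screen, followed by concentration series for actives, scored as signal loss relative to DMSO.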
# rat CYP3A1, gene 25642 = experiment: NVS_ADME_rCYP3A1: NovaScreen (NVS) CYP450-related Enzyme Activity (ADME) Assay for rat CYP3A1 (AID 2283126)
# In short: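 Compounds went first at 10 uM duplicate, then to series with 20 uM maximum. Fluorescence from substrate turnover by the recombinant enzyme was measured 0.5 h post-dosing, inhibition scored against acetonitrile vehicle.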
# [14] = target: rat CYP3A2, Cyp3a2 (gene 266682) (UniProt P05183); experiment: NVS_ADME_rCYP3A2: NovaScreen (NVS) CYP450-related Enzyme Activity (ADME) Assay for rat CYP3A2 (AID 2283128)
# Sequence of rat CYP3A2, Cyp3a2 (gene 266682) (P05183 whole entry, looked up): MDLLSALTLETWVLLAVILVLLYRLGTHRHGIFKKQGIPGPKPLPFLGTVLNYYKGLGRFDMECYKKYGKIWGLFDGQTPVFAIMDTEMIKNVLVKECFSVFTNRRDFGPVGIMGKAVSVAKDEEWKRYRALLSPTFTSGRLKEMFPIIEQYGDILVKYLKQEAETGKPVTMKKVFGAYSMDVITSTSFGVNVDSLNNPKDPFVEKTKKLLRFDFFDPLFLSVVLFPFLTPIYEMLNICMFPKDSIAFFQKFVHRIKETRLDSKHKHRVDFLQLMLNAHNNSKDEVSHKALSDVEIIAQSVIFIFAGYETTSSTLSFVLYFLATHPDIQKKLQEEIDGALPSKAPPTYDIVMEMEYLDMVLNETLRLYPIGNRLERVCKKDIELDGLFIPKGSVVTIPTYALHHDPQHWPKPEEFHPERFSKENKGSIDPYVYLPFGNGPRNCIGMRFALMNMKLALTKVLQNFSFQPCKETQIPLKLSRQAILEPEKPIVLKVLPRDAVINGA
# In short: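 Fluorescence readout of extracted rat CYP3A2 activity 0.5 h post-dose, acetonitrile as negative control. Single-point testing in duplicate at 10 uM, followed by concentration series to a 20 uM maximum for actives.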
# Caspase-3 (Homo sapiens) = Caspase-3 (Homo sapiens) (UniProt P42574); experiment: NVS_ENZ_hCASP3: NovaScreen (NVS) Enzymatic Assay for human Caspase 3 (CASP3) (AID 2283139)
# Sequence of Caspase-3 (Homo sapiens) (P42574 whole entry, looked up): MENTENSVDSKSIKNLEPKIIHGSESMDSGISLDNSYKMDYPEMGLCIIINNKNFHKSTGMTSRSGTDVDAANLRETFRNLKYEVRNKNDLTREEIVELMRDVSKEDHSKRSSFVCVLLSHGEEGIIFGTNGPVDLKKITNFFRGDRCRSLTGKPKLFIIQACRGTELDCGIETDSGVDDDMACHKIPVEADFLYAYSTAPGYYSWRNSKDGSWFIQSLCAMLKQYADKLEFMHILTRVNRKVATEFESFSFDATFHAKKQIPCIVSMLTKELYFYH
# In short: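 Single-concentration screening at 25 uM in duplicate, with concentration-response follow-up to a 50 uM maximum for chemicals passing the threshold. Caspase-3 (human, E. coli-expressed) activity was read as substrate fluorescence after 1 h, with loss of signal relative to DMSO.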
# [15] = target: human Caspase 4 (CASP4), CASP4 (gene 837) (UniProt P49662); experiment: NVS_ENZ_hCASP4: NovaScreen (NVS) Enzymatic Assay for human Caspase 4 (CASP4) (AID 2283143)
# In short: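 Compounds were first tested in duplicate at 25 uM, and hits were titrated singly to a 50 uM maximum. Recombinant protease from E. coli was read by fluorescence 2 h post-dose, and activity loss was fitted against the DMSO baseline.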
smiles,measurement,setting,value
CN(C)c1ccc(C(=C2C=CC(=[N+](C)C)C=C2)c2ccc(N(C)C)cc2)cc1,AC50,[1],3.32 µM (active)
same,AC50,[2],14 µM (active)
O=C(Nc1ccc(Cl)cc1)Nc1ccc(Cl)c(Cl)c1,AC50,[1],10 µM (active)
same,AC50,[2],16.3 µM (active)
same,outcome,[3],inactive
same,outcome,[4],inactive
Cc1cccc2ccccc12,outcome,[1],inactive
CC(C)(C)c1cc(/C=C2\SC(N)=NC2=O)cc(C(C)(C)C)c1O,AC50,[1],1.16 µM (active)
O=C1c2ccccc2C(=O)N1CCc1noc(-c2ccc(CN3CCCCCC3)s2)n1,AC50,[1],1.13 µM (active)
same,outcome,[3],inactive
same,AC50,[4],19.9 µM (active)
CCCCOC(=O)CC(CC(=O)OCCCC)(OC(C)=O)C(=O)OCCCC,AC50,[1],3.7 µM (active) and 9.42 µM (active)
same,outcome,[5],inactive
CCCOC(=O)c1cc(O)c(O)c(O)c1,outcome,[1],inactive
COc1cc(C(=O)NC2CCN(C)CC2)ccc1Nc1ncc2c(n1)N(C1CCCC1)CC(F)(F)C(=O)N2C,AC50,[1],7.11 µM (active)
same,outcome,[2],inactive
same,outcome,CDK2 (gene 1017),inactive
same,AC50,[3],18.1 µM (active)
same,AC50,[6],11.2 µM (active)
NCc1cccc(C2CCN(C(=O)c3ccc(C#Cc4ccccc4F)o3)CC2)c1,AC50,[1],0.23 µM (active)
same,AC50,[2],41.8 µM (active)
COc1ccc2cc(S(=O)(=O)N[C@H](CC(=O)N[C@H](Cc3ccc(CN4[C@H](C)CCC[C@@H]4C)cc3)C(=O)N(C)C(C)C)c3ccc4c(c3)OCO4)ccc2c1,AC50,[1],5.3 µM (active)
same,outcome,[2],inactive
same,AC50,[4],3.86 µM (active)
same,AC50,[7],9.38 µM (active)
CO[C@H]1/C=C/O[C@@]2(C)Oc3c(C)c(O)c4c(O)c(c(/C=N/N5CCN(C)CC5)c(O)c4c3C2=O)NC(=O)/C(C)=C\C=C\[C@H](C)[C@H](O)[C@@H](C)[C@@H](O)[C@@H](C)[C@H](OC(C)=O)[C@@H]1C,AC50,[1],10.7 µM (active)
same,AC50,[8],25.1 µM (active)
same,outcome,[2],inactive
same,AC50,[9],6.48 µM (active)
same,AC50,[4],7.6 µM (active)
Clc1ccccc1C(c1ccccc1)(c1ccccc1)n1ccnc1,AC50,[1],1.1 µM (active)
CC/C(=C(/CC)c1ccc(O)cc1)c1ccc(O)cc1,AC50,[10],8.99 µM (active)
same,AC50,[5],10.2 µM (active)
same,AC50,[11],1.95 µM (active) and 7.02 µM (active)
same,AC50,[12],1.08 µM (active) and 3.79 µM (active)
same,outcome,[13],inactive
O=c1c(-c2ccc(O)cc2)coc2cc(O)cc(O)c12,AC50,"rat CYP3A1, gene 25642",8.92 µM (active) and 5.71 µM (active)
same,AC50,[14],995 nM (active) and 815 nM (active) and 5.56 µM (active)
c1ccc2ccccc2c1,outcome,[13],inactive
CCN(Cc1cccc(S(=O)(=O)O)c1)c1ccc(C(=C2C=CC(=[N+](CC)Cc3cccc(S(=O)(=O)O)c3)C=C2)c2ccccc2S(=O)(=O)[O-])cc1,outcome,Caspase-3 (Homo sapiens),inactive
same,AC50,[15],4.96 µM (active)

# Reference: PubChem BioAssay (EPA / NIEHS)
